Here are results for 22 sequences from the supplement of paper PMC6555819.

For this assay, the system named is PXR:RXRa (NR concentration 270 nM, RXRa partner concentration 90 nM). Briefly: PBM binding z-score (relative to random genomic background probes); higher = stronger binding; sequences stand for … in GC…GCGATTGACAGCGTAGAATGAAGG
The procedure, abridged:
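Binding z-scores take random background probes as their reference. They come from custom Agilent 4×180K protein-binding microarrays incubated 1 h with ligand-free nuclear receptor dimers, with antibodies against each partner (one per run) detecting binding. Scanned fluorescence was regression-normalized.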
Consider ATCGAAATGTCGAGGTGAGTATAGAGAAAGGGAA, for which the PBM binding z-score is -0.204. The same measure for ACTAGCAGGCCCAGTTTGGGTCACTCAAACAAAG: 0.133; for CCTAGTTGGTCGGGAGGTCACACACCGGATATGA: 4.29. Sequence ATCTCTAGGTAAAGACAGTTCAGTGAATGCAAAT displayed a PBM binding z-score of 1.61. The same measure for CCGATTGGGGCAAGGTTACCATAACGCACAGCCA: 0.36.

Take GCTGTTAGGTCAACTGATGGTCAGCTAAAGCTCG: the PBM binding z-score turned out to be 2.32. As for AGAATGAGGTTATACGTAGTTCAGGGAAGAAAGT, the figure is 3.07. The same measure for CCTTGTTGGTCAAGGTCACACACGCTATAGGTAC: 4.23; for CGTCCAAGGTCAGAGAGGTCAGTTAATGCCGAGT: 6.24; for TCGAGTAGGTCAGGGGCATTCAGAATGGCGTCGA: 1.2. In turn, GCAGACAGGTGAAACGCAGGAAACTCAGGGTGGC displayed a PBM binding z-score of -0.387. As for ACTCGGAGAACAAAGGTCAGAGCTACGCCAGTGA, the figure is 3.41. The same measure for ATCTCTAGGTAAAGATAGATCAGTGAATGCAAAT: -0.396; for CGTCCAAGGGCAAAGGTCAGTGAAGAGATGACGG: 4.76; for TCTCGGAGGACACGAACGGTCAGAGCTCGACATC: -0.215.

In turn, GCGACTGGGGTATCAGCAGGTTACCATAACTTAA showed a PBM binding z-score of -0.149. As for ATCTCTAGGTAAAAAGTTCAGTGAAAGAGAGGAC, the figure is 1.56; as for CTCGAAAGGTCGGTTAAGGTGAGTATACGGATAA, 2.61; as for GCTGCTAGGTCAGGTTGGTCACCTAACGGGTACG, 0.48.

Sequence GGAACGAGGGCAAAGTTGATAGCATCTGTCGACG registered a PBM binding z-score of 1.14. For CCTTACGGGTGACTGACAGGTTATAGCATTTGGA, the PBM binding z-score was found to be 0.299.

In turn, AATCCAGGGTCATCGTAGGCCAGAGTACGCACAG had a PBM binding z-score of 5.14.
